# Results published in PubChem BioAssay (Tox21).
# Records with an inconclusive call do not appear. A call without a number means that no potency is given here. Active and inactive are the calls of the source. Unless noted, calls follow the shape of the full dose curve.
# What was measured:
# [1] = Nuclear factor erythroid 2-related factor 2/antioxidant responsive element (Nrf2/ARE) small molecule agonists: qHTS cell viability counter screen in human keratinocytes (AID 1919968; active = well fitted curve in the direction sought with a large enough effect in the repeat runs; an effect the other way counts as inactive or inconclusive; also: nearly all actives have a fitted effect of over 55% in size; also: potency is read from the fitted curve at half-maximal effect)
# Outline: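 Viability counter-screen: KeratinoSens reporter cells, DMSO-delivered compounds, 23 h at 37 C, CellTiter-Fluor fluorescence.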
# [2] = target: Gonadotropin-releasing hormone receptor (Homo sapiens) (UniProt P30968); experiment: Human gonadotropin-releasing hormone receptor (GnRHR) small molecule agonists, calcium flux assay in GnRHR-HEK293 cells (AID 1920063); also: nearly all actives have a fitted effect of over 35% in size
# Outline: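 Tox21-format agonist screen using human GnRHR-expressing HEK293 cells and a fluorescent calcium dye; kinetic 3-min fluorescence reading after compound addition, 15-point concentration series run in triplicate.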
# [3] = target: KiSS-1 receptor (Homo sapiens) (UniProt Q969F8); experiment: Human kisspeptin (KISS1R) small molecule agonists, calcium flux assay in KISS1R-HEK293 cells (AID 1920064; active = well fitted curve in the direction sought with a large enough effect in the repeat runs; an effect the other way counts as inactive or inconclusive)
# Outline: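 Intracellular calcium mobilization in KISS1R-HEK293 cells was recorded by fluorescence (Ex/Em 480/540) for 3 min following compound addition to cells pre-loaded 1 h with calcium dye.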
# [4] = p53 small molecule agonists, cell-based qHTS assay with human liver microsomes (AID 1963577);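 also: p53 response element beta-lactamase reporter cells with liver microsomes plus NADPH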
# Outline: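 16 h, 37 C exposure of p53RE-bla cells to compounds with human liver microsomes and NADPH (0.5 mg/mL final each); detection via LiveBLAzer mixture, 2 h dark at room temperature.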
# [5] = p53 small molecule agonists, cell-based qHTS assay with rat liver microsomes (AID 1963578)
# Outline: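 With rat liver microsomes and NADPH present (0.5 mg/mL final each), p53RE-bla cells are treated with compound for 16 h at 37 C. LiveBLAzer detection mixture is then applied for 2 h at room temperature in the dark.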
# [6] = p53 small molecule agonists, cell-based qHTS assay with human liver microsomes: qHTS cell viability counter screen (AID 1963579); also: nearly all actives have a fitted effect of over 45% in size
# Outline: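 In this multiplexed counter screen, the reporter plates were subsequently treated with CellTiter-Glo so that cell viability, reflected by luminescence, could be recorded for p53RE-bla cells dosed 16 h with compounds under microsomal activation (HLM and NADPH).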
# [7] = p53 small molecule agonists, cell-based qHTS assay with rat liver microsomes: qHTS cell viability counter screen (AID 1963580); also: nearly all actives have a fitted effect of over 45% in size
# Outline: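 p53RE-bla HCT-116 cells (4,000/well) rested 5 h at 37 C, then given Tox21 compounds in DMSO with rat liver microsomes (0.5 mg/mL final) plus NADPH (0.5 mg/mL final) for 16 h at 37 C. Viability read by CellTiter-Glo luminescence after 30 min at room temperature.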
# [8] = p53 small molecule agonists, cell-based qHTS assay: qHTS cell viability counter screen (AID 1963581); also: nearly all actives have a fitted effect of over 45% in size
# Outline: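 Compounds are pinned onto HCT-116 p53RE-bla cells and left 16 h at 37 C. Following the reporter FRET read, ATP is quantified by CellTiter-Glo luminescence after 30 min at room temperature.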
# [9] = p53 small molecule agonists, cell-based qHTS assay (AID 1963582; active = well fitted activation curve with a large enough effect in the signal ratio in the repeat runs, not every such curve was filed as active; the % refers to the signal ratio)
# Outline: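 Agonist activity was scored from beta-lactamase FRET fluorescence in p53RE-bla cells treated 16 h at 37 C with compounds in DMSO, substrate incubation being 2 h at room temperature.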
# [10] = target: 5-hydroxytryptamine receptor 2A (Homo sapiens) (UniProt P28223); experiment: 5-hydroxytryptamine receptor 2A (HTR2A) small molecule antagonists, cell-based qHTS assay (AID 1963586); also: nearly all actives have a fitted effect of over 45% in size; also: potency is read from the fitted curve at half-maximal effect
# Outline: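 Antagonist-mode intracellular calcium assay: DOI (4 nM) added after 5 min compound pre-incubation at room temperature to dye-loaded HTR2A-CHO cells. Fluorescence followed for 3 min, sampled every second.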
# [11] = target: 5-hydroxytryptamine receptor 2A (Homo sapiens) (UniProt P28223); experiment: 5-hydroxytryptamine receptor 2A (HTR2A) small molecule agonists, cell-based qHTS assay (AID 1963587); also: nearly all actives have a fitted effect of over 30% in size
# Outline: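 HTR2A-CHO cells, plated 18 h at 37 C/5% CO2, dye-loaded 1 h at 37 C; compounds in DMSO added by pin tool (agonist mode). Intracellular calcium flux read as kinetic fluorescence on FDSS over 2 min at 1 s intervals.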
# [12] = target: Muscarinic acetylcholine receptor M1 (Homo sapiens) (UniProt P11229); experiment: Cholinergic receptor muscarinic 1 (CHRM1) small molecule antagonists, cell-based qHTS assay (AID 1963588); also: nearly all actives have a fitted effect of over 40% in size
# Outline: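 CHRM1-CHO calcium-flux assay, antagonist mode. Cells were seeded 18 h, dye-loaded 1 h at 37 C and given compound for 5 min at RT, then acetylcholine was added at 50nM. FDSS fluorescence was read 3 min; 15 concentrations, three runs.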
# [13] = target: Muscarinic acetylcholine receptor M1 (Homo sapiens) (UniProt P11229); experiment: Cholinergic receptor muscarinic 1 (CHRM1) small molecule agonists, cell-based qHTS assay (AID 1963589); also: nearly all actives have a fitted effect of over 35% in size
# Outline: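 Stable CHRM1-CHO cells (human receptor) were incubated 18 h, dye-loaded for 1 h at 37 C and exposed to test compounds for agonist activity, with calcium-dependent fluorescence followed kinetically.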
# [14] = cAMP Responsive Elements (CRE) small molecule agonists, cell-based qHTS assay (AID 1963590)
# Outline: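 FRET-based beta-lactamase readout (LiveBLAzer B/G, 2 h RT) quantified CRE activation in HEK 293T CRE-bla cells after 3 h treatment with DMSO-dissolved compounds.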
# [15] = cAMP Responsive Elements (CRE) small molecule antagonists, cell-based qHTS assay (AID 1963591; active = well fitted inhibition curve with a large enough effect in the signal ratio in the repeat runs, not every such curve was filed as active; the % refers to the signal ratio)
# Outline: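 qHTS in CRE-bla HEK 293T cells: compound in DMSO, then 0.25 uM NKH477 (final), 3 h at 37 °C/5% CO2; beta-lactamase FRET read-out after 2 h substrate incubation.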
# [16] = target: Beta-2 adrenergic receptor (Homo sapiens) (UniProt P07550); experiment: Adrenergic beta2 receptor (ADRB2) small molecule antagonists, cell-based qHTS assay (AID 1963592); also: series mostly up to about 92 µM; nearly all actives have a fitted effect of over 50% in size
# Outline: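 Cells (CHO, stable ADRB2 overexpression) incubated 18-20hr at 37C; compounds added from DMSO; agonist mix (1nM isoproterenol, 100uM IBMX, 25uM Ro-20-1724) added; 0.5hr RT; d2-cAMP and anti-cAMP-cryptate added; 1hr RT; 665/615 nm read.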
# [17] = target: D(2) dopamine receptor (Homo sapiens) (UniProt P14416); experiment: Dopamine D2 receptor (DRD2) small molecule agonists, cell-based qHTS assay (AID 1963594); also: nearly all actives have a fitted effect of over 35% in size
# Outline: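 HEK293 cells stably expressing DRD2 were cultured 24 h at 37 C, then given Ro20-1724 (0.1 mM final) and compounds for 10 min at room temperature. NKH477 (200nM) was then added for 30 min. cAMP was read by HTRF.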
# [18] = target: D(2) dopamine receptor (Homo sapiens) (UniProt P14416); experiment: Dopamine D2 receptor (DRD2) small molecule antagonists, cell-based qHTS assay (AID 1963595; active = well fitted inhibition curve with a large enough effect in the signal ratio in the repeat runs, with a control signal flat; the % refers to the signal ratio)
# Outline: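 Cells were plated and grown for 24 h at 37 °C. Ro20-1724 (0.1 mM final) went in first, then compound for 10 min. NKH477 (200 nM) with quinpirole (12 nM) followed for 30 min at RT, then HTRF detection reagents for 1 h.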
# [19] = G protein-coupled receptor (GPCR) small molecule agonists, calcium flux assay: HEK293 wild type cell line counter screen (AID 1920065)
# Outline: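 In this agonist-mode screen, ATP is the positive control and DMSO the vehicle. Cells grow 18 h before a 1 h dye incubation at 37 C; signal is taken at Ex/Em 480/540 over 3 min.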
# [20] = target: Beta-2 adrenergic receptor (Homo sapiens) (UniProt P07550); experiment: Adrenergic beta2 receptor (ADRB2) small molecule agonists, cell-based qHTS assay (AID 1963593);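 also: CHO cells stably overexpressing human ADRB2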
# Outline: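 CHO cells stably over-expressing ADRB2 were plated overnight at 37C, then dosed with compounds plus a stimulation mix containing 100uM IBMX and 25uM Ro-20-1724 for 0.5hr at room temperature. cAMP was measured by HTRF competition, 1hr.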
# Sequence of Gonadotropin-releasing hormone receptor (Homo sapiens) (P30968 whole entry, looked up): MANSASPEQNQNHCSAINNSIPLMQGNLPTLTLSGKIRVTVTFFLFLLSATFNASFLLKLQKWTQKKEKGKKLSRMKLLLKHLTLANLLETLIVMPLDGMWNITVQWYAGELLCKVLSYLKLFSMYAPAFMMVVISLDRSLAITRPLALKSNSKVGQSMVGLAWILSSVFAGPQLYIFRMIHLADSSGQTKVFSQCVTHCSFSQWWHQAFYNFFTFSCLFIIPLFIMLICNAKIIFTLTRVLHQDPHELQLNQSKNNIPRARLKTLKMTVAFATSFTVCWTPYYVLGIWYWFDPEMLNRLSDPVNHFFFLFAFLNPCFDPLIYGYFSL
# Sequence of Beta-2 adrenergic receptor (Homo sapiens) (P07550 whole entry, looked up): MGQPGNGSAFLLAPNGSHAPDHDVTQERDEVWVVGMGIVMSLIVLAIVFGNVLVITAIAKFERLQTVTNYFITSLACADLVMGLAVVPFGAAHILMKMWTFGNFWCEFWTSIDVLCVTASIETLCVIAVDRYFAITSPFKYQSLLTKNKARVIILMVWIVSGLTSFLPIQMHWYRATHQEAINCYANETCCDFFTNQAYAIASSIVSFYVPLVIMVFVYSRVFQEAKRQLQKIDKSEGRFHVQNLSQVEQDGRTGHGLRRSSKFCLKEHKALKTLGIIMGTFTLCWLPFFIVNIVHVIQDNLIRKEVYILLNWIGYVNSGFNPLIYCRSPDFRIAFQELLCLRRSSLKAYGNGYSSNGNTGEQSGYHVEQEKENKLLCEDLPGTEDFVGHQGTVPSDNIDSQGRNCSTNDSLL
# Sequence of KiSS-1 receptor (Homo sapiens) (Q969F8 whole entry, looked up): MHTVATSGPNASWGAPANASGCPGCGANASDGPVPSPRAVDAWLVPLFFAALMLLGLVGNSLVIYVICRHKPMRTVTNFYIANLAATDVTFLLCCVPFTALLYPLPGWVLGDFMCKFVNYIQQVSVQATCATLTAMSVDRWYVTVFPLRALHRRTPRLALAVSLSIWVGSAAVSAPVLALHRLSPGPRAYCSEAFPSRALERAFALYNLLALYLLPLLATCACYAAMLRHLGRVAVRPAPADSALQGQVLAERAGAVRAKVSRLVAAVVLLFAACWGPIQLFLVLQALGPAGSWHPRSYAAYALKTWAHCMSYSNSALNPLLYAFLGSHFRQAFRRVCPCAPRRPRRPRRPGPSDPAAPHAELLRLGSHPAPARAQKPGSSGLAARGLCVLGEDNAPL
# Sequence of 5-hydroxytryptamine receptor 2A (Homo sapiens) (P28223 whole entry, looked up): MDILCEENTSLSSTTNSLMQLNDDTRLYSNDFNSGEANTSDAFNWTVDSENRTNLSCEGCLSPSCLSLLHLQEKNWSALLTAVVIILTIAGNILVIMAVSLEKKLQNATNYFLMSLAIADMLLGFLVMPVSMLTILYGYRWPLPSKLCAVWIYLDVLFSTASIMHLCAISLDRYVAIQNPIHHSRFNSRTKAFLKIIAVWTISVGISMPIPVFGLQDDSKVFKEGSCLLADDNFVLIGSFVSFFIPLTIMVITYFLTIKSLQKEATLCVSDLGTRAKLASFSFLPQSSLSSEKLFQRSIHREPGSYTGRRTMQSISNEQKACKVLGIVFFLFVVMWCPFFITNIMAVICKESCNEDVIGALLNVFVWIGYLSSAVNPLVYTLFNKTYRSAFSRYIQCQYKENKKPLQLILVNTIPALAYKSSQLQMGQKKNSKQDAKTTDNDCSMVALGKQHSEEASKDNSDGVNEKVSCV
# Sequence of Muscarinic acetylcholine receptor M1 (Homo sapiens) (P11229 whole entry, looked up): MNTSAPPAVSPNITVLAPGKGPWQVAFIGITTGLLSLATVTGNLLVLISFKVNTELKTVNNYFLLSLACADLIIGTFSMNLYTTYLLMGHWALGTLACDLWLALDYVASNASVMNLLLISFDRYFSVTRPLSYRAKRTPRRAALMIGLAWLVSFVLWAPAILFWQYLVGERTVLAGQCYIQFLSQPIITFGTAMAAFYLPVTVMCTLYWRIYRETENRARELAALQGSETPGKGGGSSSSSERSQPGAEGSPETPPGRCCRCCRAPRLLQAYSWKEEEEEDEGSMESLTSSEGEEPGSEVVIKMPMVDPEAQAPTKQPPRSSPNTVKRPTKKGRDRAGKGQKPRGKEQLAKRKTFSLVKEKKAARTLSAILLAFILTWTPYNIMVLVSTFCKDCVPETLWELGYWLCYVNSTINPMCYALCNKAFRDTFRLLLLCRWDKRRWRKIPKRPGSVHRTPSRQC
# Sequence of D(2) dopamine receptor (Homo sapiens) (P14416 whole entry, looked up): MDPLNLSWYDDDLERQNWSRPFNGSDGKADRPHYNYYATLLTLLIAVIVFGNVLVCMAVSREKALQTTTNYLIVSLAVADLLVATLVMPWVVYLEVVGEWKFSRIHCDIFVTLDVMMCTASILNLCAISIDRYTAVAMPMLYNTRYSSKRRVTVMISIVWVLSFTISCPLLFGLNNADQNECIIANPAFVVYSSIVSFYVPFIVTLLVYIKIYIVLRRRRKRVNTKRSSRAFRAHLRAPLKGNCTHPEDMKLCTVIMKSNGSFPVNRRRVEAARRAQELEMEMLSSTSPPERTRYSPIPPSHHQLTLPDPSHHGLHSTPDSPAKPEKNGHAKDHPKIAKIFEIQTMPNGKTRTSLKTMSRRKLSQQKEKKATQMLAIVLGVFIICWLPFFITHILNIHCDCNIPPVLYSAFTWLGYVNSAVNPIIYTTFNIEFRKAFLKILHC
SMILES,Potency [1],Potency [2],Potency [3],Potency [4],Potency [5],Potency [6],Potency [7],Potency [8],Potency [9],Potency [10],Potency [11],Potency [12],Potency [13],Potency [14],Potency [15],Potency [16],Potency [17],Potency [18],Potency [19],Potency [20]
NCc1ccccc1Sc1ccccc1CO,inactive,inactive,inactive,inactive,inactive,inactive,inactive,inactive,inactive,inactive,inactive,inactive,inactive,inactive,inactive,inactive,inactive,inactive,,
C[n+]1ccn(CCO)c1,inactive,inactive,inactive,,,inactive,inactive,,,inactive,inactive,inactive,inactive,inactive,inactive,inactive,inactive,inactive,inactive,
O=S(=O)(O)c1ccc(N=Nc2c(O)ccc3cc(S(=O)(=O)O)ccc23)cc1,30.8 µM (active),inactive,inactive,,,,inactive,inactive,,inactive,inactive,inactive,,inactive,inactive,,,,inactive,
O=P(O)(O)O,inactive,inactive,inactive,,,inactive,,inactive,,inactive,inactive,inactive,inactive,inactive,inactive,inactive,inactive,inactive,inactive,inactive
O=S(=O)(O)c1ccccc1,inactive,,inactive,,,,inactive,inactive,,inactive,inactive,inactive,inactive,inactive,inactive,,inactive,inactive,inactive,inactive
C[N+](C)(C)CCO,inactive,inactive,inactive,,,inactive,inactive,inactive,,,,,,inactive,inactive,inactive,inactive,inactive,,inactive
COC(OC)OC,inactive,,inactive,,inactive,inactive,inactive,inactive,inactive,inactive,inactive,inactive,inactive,inactive,inactive,inactive,inactive,inactive,inactive,
NC1CCCCC1N (stereo unspecified),inactive,inactive,,inactive,inactive,inactive,inactive,inactive,inactive,inactive,inactive,inactive,,,inactive,inactive,inactive,inactive,inactive,
O=C(c1ccc(Cl)cc1)c1ccc(Cl)cc1,inactive,,inactive,inactive,inactive,inactive,inactive,inactive,inactive,inactive,inactive,inactive,inactive,inactive,inactive,inactive,inactive,inactive,inactive,inactive
OCCN1CCN(CCCN2c3ccccc3C=Cc3ccccc32)CC1,inactive,,inactive,inactive,,inactive,inactive,inactive,inactive,16.3 µM (active),inactive,inactive,inactive,inactive,inactive,inactive,inactive,,,inactive
Cc1cccc(S(=O)(=O)O)c1C,inactive,inactive,inactive,inactive,inactive,inactive,inactive,inactive,inactive,inactive,inactive,inactive,inactive,inactive,inactive,inactive,inactive,inactive,,
O=S(=O)(O)CCN1CCN(CCO)CC1,inactive,inactive,,inactive,inactive,inactive,inactive,inactive,inactive,inactive,inactive,inactive,inactive,inactive,inactive,inactive,inactive,inactive,inactive,inactive
COC(=O)c1ccc(C)cc1C1=NC(C)(C(C)C)C(=O)N1 (stereo unspecified),inactive,inactive,inactive,,,,,,inactive,inactive,inactive,inactive,,inactive,inactive,inactive,inactive,inactive,inactive,
OCC(O)CN1CCN(c2ccccc2)CC1 (stereo unspecified),inactive,inactive,,inactive,inactive,inactive,,inactive,,inactive,inactive,inactive,inactive,inactive,inactive,inactive,,inactive,,inactive
CC(=O)c1cccc([N+](=O)[O-])c1,inactive,inactive,,,inactive,inactive,inactive,inactive,inactive,inactive,inactive,inactive,inactive,inactive,inactive,inactive,inactive,inactive,inactive,inactive
Nc1ccc2cc3ccccc3cc2c1,inactive,inactive,inactive,,,inactive,inactive,inactive,,inactive,inactive,inactive,inactive,,,inactive,inactive,inactive,,inactive
